# About 410 targets per protein were measured; listed, in parts, are those with the strongest signals and a random draw of the rest.
# Assays:
# Experiment in all cases: glycan array binding signal (z-score within array); higher = stronger binding
# Details in all cases: glycan notation: IUPAC condensed, linker removed
# [1] = target: Fuc(a1-2)Gal6S(b1-4)Glc6S
# In short: (§1)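 The Consortium for Functional Glycomics database supplied 3228 glycan arrays, of which those lacking an available protein sequence were dropped. The binding signal, a within-array Z-score, was averaged across arrays of the same protein sequence and across linkers. Negative scores can be read as non-binding.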
# [2] = target: Fuc(a1-2)[Gal(a1-3)]Gal(b1-4)GlcNAc
# In short: as §1
# [3] = target: Fuc(a1-2)[GalNAc(a1-3)]Gal(b1-3)GlcNAc
# In short: as §1
# [4] = target: Fuc(a1-2)[GalNAc(a1-4)]Gal(b1-4)GlcNAc
# In short: as §1
# Fuc(a1-3)GlcNAc = target: Fuc(a1-3)GlcNAc
# In short: as §1
# [5] = target: Fuc(a1-3)[Gal(b1-4)]GlcNAc(b1-2)Man(a1-6)[Gal(b1-4)GlcNAc(b1-2)Man(a1-3)]Man(b1-4)GlcNAc(b1-4)GlcNAc
# In short: as §1
# Fuc(a1-4)GlcNAc = target: Fuc(a1-4)GlcNAc
# In short: as §1
# [6] = target: Gal(a1-3)[Gal(a1-4)]Gal(b1-4)GlcNAc
# In short: as §1
# Gal(a1-4)Gal(b1-4)Glc = target: Gal(a1-4)Gal(b1-4)Glc
# In short: as §1
# [7] = target: Gal(b1-4)GalNAc(a1-3)[Fuc(a1-2)]Gal(b1-4)GlcNAc
# In short: as §1
# Gal(b1-4)Glc = target: Gal(b1-4)Glc
# In short: as §1
# Gal(b1-4)Glc6S = target: Gal(b1-4)Glc6S
# In short: as §1
# [8] = target: GlcNAc(a1-3)Gal(b1-4)GlcNAc
# In short: as §1
# [9] = target: GlcNAc(a1-6)Gal(b1-4)GlcNAc
# In short: as §1
# Neu5Ac(a2-3)Gal = target: Neu5Ac(a2-3)Gal
# In short: as §1
# [10] = target: Neu5Ac(a2-3)Gal(b1-4)[Fuc(a1-3)]GlcNAc(b1-3)Gal(b1-4)GlcNAc
# In short: as §1
# [11] = target: Neu5Ac(a2-3)Gal(b1-4)[Fuc(a1-3)]GlcNAc(b1-6)[Gal(b1-3)]GalNAc
# In short: as §1
# [12] = target: Neu5Ac(a2-3)GalNAc(b1-4)GlcNAc
# In short: as §1
# Neu5Ac(a2-6)Gal(b1-4)Glc = target: Neu5Ac(a2-6)Gal(b1-4)Glc
# In short: as §1
# [13] = target: Neu5Ac(a2-6)Gal(b1-4)GlcNAc
# In short: as §1
# [14] = target: Neu5Ac(a2-6)Gal(b1-4)GlcNAc(b1-2)Man(a1-3)[Gal(b1-4)GlcNAc(b1-2)Man(a1-6)]Man(b1-4)GlcNAc(b1-4)GlcNAc
# In short: as §1
# [15] = target: Neu5Ac(a2-6)Gal(b1-4)GlcNAc(b1-2)Man(a1-3)[GlcNAc(b1-2)Man(a1-6)]Man(b1-4)GlcNAc(b1-4)GlcNAc
# In short: as §1
# [16] = target: Neu5Ac(a2-6)Gal(b1-4)GlcNAc(b1-2)Man(a1-3)[Neu5Ac(a2-6)Gal(b1-4)GlcNAc(b1-2)Man(a1-6)]Man(b1-4)GlcNAc(b1-4)GlcNAc
# In short: as §1
# [17] = target: Neu5Ac(a2-6)Gal(b1-4)GlcNAc(b1-2)Man(a1-6)[GlcNAc(b1-2)Man(a1-3)]Man(b1-4)GlcNAc(b1-4)GlcNAc
# In short: as §1
# [18] = target: Neu5Ac(a2-6)Gal(b1-4)GlcNAc6S
# In short: as §1
binder,measurement,setting,value
"SLR2P3F12 (Tachypleus tridentatus), TAL2_TACTR (protein) MEKGTPPTHDSDNWMGRAKKIGNGGWNQFQFLFFDPNGYLYAVSKDKLYKASPPQSDTDNWIARATEIGSGGWSGFKSLFFHPNGYLYAVHGQRLYKALPPVSNQD",glycan array binding signal (z-score),[1],-0.343
same,glycan array binding signal (z-score),[2],-0.417
same,glycan array binding signal (z-score),[3],0.556
same,glycan array binding signal (z-score),[4],2.01
same,glycan array binding signal (z-score),Fuc(a1-3)GlcNAc,-0.301
same,glycan array binding signal (z-score),[5],0.218
same,glycan array binding signal (z-score),Fuc(a1-4)GlcNAc,1.42
same,glycan array binding signal (z-score),[6],0.143
same,glycan array binding signal (z-score),Gal(a1-4)Gal(b1-4)Glc,-0.342
same,glycan array binding signal (z-score),[7],-0.208
same,glycan array binding signal (z-score),Gal(b1-4)Glc,2.75
same,glycan array binding signal (z-score),Gal(b1-4)Glc6S,-0.248
same,glycan array binding signal (z-score),[8],5.11
same,glycan array binding signal (z-score),[9],13.2
same,glycan array binding signal (z-score),Neu5Ac(a2-3)Gal,-0.415
same,glycan array binding signal (z-score),[10],-0.203
same,glycan array binding signal (z-score),[11],2.75
same,glycan array binding signal (z-score),[12],0.435
same,glycan array binding signal (z-score),Neu5Ac(a2-6)Gal(b1-4)Glc,-0.125
same,glycan array binding signal (z-score),[13],-0.317
same,glycan array binding signal (z-score),[14],-0.422
same,glycan array binding signal (z-score),[15],-0.235
same,glycan array binding signal (z-score),[16],0.131
same,glycan array binding signal (z-score),[17],1.27
same,glycan array binding signal (z-score),[18],0.194

# — the supplement of paper PMC8728848
